Bioassay records deposited in PubChem BioAssay by National Center for Advancing Translational Sciences (NCATS).
ATXN viability = cell viability loss in ATXN counter-screen; AID 651635; 400,000 tested, 0.49% active; Potency, µM (series often up to 56.7 µM), most hits filed as cytotoxic; S2 cells (HEK-293 line with an ATXN2-luciferase reporter) viability, CellTiter-Fluor protease fluorescence, 24 h; further: potency means the concentration at half of the fitted maximal effect; nearly all actives have a fitted effect of over 40% in size
USP2a block = USP2a (human) protease inhibition | O75604 | USP2 core, Ub-CHOP2 coupled fluorogenic reporter, 485/531 | Potency, µM (titrated, usually from 38.3 µM), for inactives: top-dose activity change, negative = inhibition, usual class: inhibitors | 330,000 tested, 0.01% active | AID 463254;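 further: potency means the concentration at half of the fitted maximal effect; plate controls were DMSO wells for no effect and full inhibition by NEM control for full effect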
Target sequence (O75604 whole entry, looked up): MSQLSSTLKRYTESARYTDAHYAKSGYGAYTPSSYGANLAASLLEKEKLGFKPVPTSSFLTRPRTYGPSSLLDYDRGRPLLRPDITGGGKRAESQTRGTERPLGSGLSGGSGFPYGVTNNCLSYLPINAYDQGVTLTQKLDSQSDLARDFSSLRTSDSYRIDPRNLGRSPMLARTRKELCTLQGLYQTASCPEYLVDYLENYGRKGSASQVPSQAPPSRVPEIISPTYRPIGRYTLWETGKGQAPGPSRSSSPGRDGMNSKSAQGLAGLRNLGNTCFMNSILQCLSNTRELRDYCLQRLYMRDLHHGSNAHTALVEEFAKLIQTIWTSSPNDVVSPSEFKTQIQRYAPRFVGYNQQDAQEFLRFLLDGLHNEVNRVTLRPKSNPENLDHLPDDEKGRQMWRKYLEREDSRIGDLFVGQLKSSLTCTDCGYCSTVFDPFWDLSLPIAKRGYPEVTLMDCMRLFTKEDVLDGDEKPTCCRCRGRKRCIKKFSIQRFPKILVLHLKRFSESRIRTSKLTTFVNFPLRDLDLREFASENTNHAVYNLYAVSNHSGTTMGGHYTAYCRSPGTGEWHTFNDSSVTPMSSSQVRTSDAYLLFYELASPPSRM
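Deubiquitinase activity read as fluorescence (485/531 nm) after Ub-CHOP2 cleavage activates the enterokinase reporter on its substrate; USP2 core 10nM, Ub-CHOP2 and substrate 25nM each, 30min compound preincubation then 60min RT; data normalized to NEM, curves fitted.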
ATXN2 expr inh = reduces ATXN2 reporter expression in HEK-293 cells. HEK-293 ATXN2-luciferase reporter, luminescence, 24 h. Potency, µM (top dose mostly 57 µM), inactives show top-dose activity change, negative = inhibition, most hits filed as inhibitors. 360,000 tested, 0.72% active; further: potency means the concentration at half of the fitted maximal effect; on the % scale 0 is the no-effect control and ±100 the full control effect; nearly all actives have a fitted effect of over 55% in size
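ATXN2-luciferase reporter cells (luciferase flanked by upstream and downstream ATXN2 gene portions) were treated 24 h at 37 °C with compounds at up to 57 uM. SteadyGlo luminescence gave expression; GF-AFC fluorescence gave viability.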
USP1-UAF1 inh = USP1/UAF1 (human) deubiquitinase inhibition. O94782. recombinant USP1/UAF1, Ub-Rhodamine cleavage fluorescence. Potency, µM (top dose mostly 57.1 µM), for inactives: at the highest dose activity change, negative = inhibition, hits mostly inhibitors. 390,000 tested, 0.23% active; further: potency means the concentration at half of the fitted maximal effect; on the % scale 0 is the no-effect control and ±100 the full control effect; nearly all actives have a fitted effect of over 60% in size
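High-throughput fluorogenic screen: 1nM USP1/UAF1 complex, Ub-Rho substrate 150nM final, 50mM HEPES pH 7.8 with 0.5mM EDTA, 0.1 mg/ml BSA, 1mM TCEP and 0.01% Tween-20.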
IL-1B inflam inh = inflammasome signaling inhibition, IL-1 beta readout | THP-1 LPS/ATP IL-1B secretion, AlphaLISA, 16 h; active compounds read low | activity change, % at 57.5 µM | 360,000 tested, 4.7% active; in the data active means activity change below about -50%; inconclusive means mostly about -30% to -49%; further: on the % scale 0 is the no-effect control and ±100 the full control effect
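THP-1 cells pretreated 1 hr with compounds (up to 57.5 uM final), then stimulated with LPS (250 ng/mL final) plus ATP (1.25 mM final); secreted IL-1B measured by AlphaLISA after 16 hr, decreased signal indicating inhibition.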
The depositor's hits bear a star; i = inactive; ? = inconclusive; . = no result shown; ! = not active in a repeat. This is a sample that favours compounds with a hit; in the whole collection about 4.8% have one here. Unless noted, the call rests on the fitted dose curve; in most records, active means well fitted curve in the direction sought with a large enough effect; inconclusive means small, poorly fitted or top-dose-only effect, or another doubt; inactive means no such curve, though single readings can be large; an effect the other way counts as inactive or inconclusive.

SMILES	ATXN viability	USP2a block	ATXN2 expr inh	USP1-UAF1 inh	IL-1B inflam inh
Cc1cc(OCC(=O)Nc2ccc(Br)cc2)cc2c1C(=O)CC(C)(C)O2	i	-6%	13µM*	-15%	-81*
Cc1ccc(C(=O)NNC(=O)COc2ccc(Cl)cc2C)o1	i	1%	12%	0%	-54*
C[C@@H]1C[C@@H](CC(=O)NCC2Cc3cccc(-c4ccncc4)c3O2)NC(=S)N1 (stereo partly drawn)	i	.	.	.	.
CSc1ccccc1C(=O)OCC(=O)Nc1cccnc1Cl	i	0%	0%	-1%	28
O=C(NCc1cccs1)C1Cc2c(-c3ccccc3Oc3ccccc3)ccnc2O1 (stereo not drawn)	?	.	-20%	.	-11
O=C(c1ccccc1)c1ccc2cc(O)ccc2c1	.	1%	4%	-10%	-54*
CC(C)(C)c1ccc(C(=O)N2CCC(=O)N([C@H](COCc3ccccc3)Cc3ccccc3)CC2)cc1	.	.	32µM*	.	?
CNc1c(NC(=O)c2ccc(OC)c(OC)c2)c(=O)oc2ccccc12	?	.	11%	-1%	.
COc1ccc(C(=O)Nc2nnc(-c3ccco3)s2)cc1	?	5%	7.9µM*	?	-1
Cc1ccc(CN2CCSc3ccc(C(=O)N4CCN(c5cccc(C)c5C)CC4)cc32)cc1	?	.	0%	-24%	.
CC(C)C1C(C#N)=C(N)Oc2n[nH]c(-c3ccccc3)c21 (stereo not drawn)	i	1%	-9%	-17%	-12
Cn1c(-c2cccc(Br)c2)cnc1NCc1ccccc1O	i	0%	-2%	2%	-69*
C=C1C(=O)C2=CC1CCC(=O)C1(C)CCC(OC(C)=O)C(C)(C)C1CC2O (stereo not drawn)	.	.	?	-21%	-107*
Cc1ccc(S(=O)(=O)N2[C@@H](c3ccc(Cl)cc3)C(C(=O)OC(C)(C)C)=CC[C@H]2c2ccc(Cl)c(Cl)c2)cc1	i	.	5%	.	25
O=C(/C=C/c1ccc(F)cc1)NC(=S)NC1CCCCC1	i	-5%	.	-16%	-2
Cc1cc(C)cc(C(=O)Nc2ccc(N3CCN(C(=O)c4ccco4)CC3)cc2)c1	?	0%	?	1%	-52*
COC(=O)c1c(-c2ccc(F)cc2)csc1NC(=O)C1CCCO1 (stereo not drawn)	i	-1%	.	-6%	-18
O=c1c2c3c(sc2nc(N2CCNCC2)n1CCc1ccccc1)CCCCC3	i	2%	-29%	-20%	-55*
CCc1ccc(S(=O)(=O)c2nnn3c2nc(Nc2ccc(F)cc2)c2cc(Cl)ccc23)cc1	i	.	11%	-20%	.
Cc1ccc(C(=O)NCCc2cccs2)cc1	i	3%	14µM*	-8%	-30
CC(C)NC(=O)N(C)C[C@H]1Oc2c(NC(=O)Cc3ccccc3)cccc2C(=O)N([C@H](C)CO)C[C@@H]1C	i	1%	1%	20%	19
CN(C)c1ccc(C(=O)NCCCCCCC(=O)NO)cc1	.	.	171%	.	.
Cc1ncc2c(c1CNS(=O)(=O)c1cccs1)CCN(C(=O)/C=C/c1cc(F)cc(F)c1)C2	i	.	.	.	.
O=C1C=C(O)c2[nH]c(=O)ccc2C1=O	i	.	-1%	25µM*	4
CCNCC(=O)N1c2ccccc2CCc2ccc(NC(=O)OCC)cc21	i	2%	-31%	-36%	-69*
SMILES	ATXN viability	USP2a block	ATXN2 expr inh	USP1-UAF1 inh	IL-1B inflam inh
Cc1cc(C(=O)CCC(=O)Nc2cccc(F)c2)c(C)s1	i	.	.	5%	-1
CCc1ccc2c(Cl)c(C(=O)N/N=C/c3c[nH]c4ccccc34)sc2c1	i	4%	3%	-4%	-50*
CN(CC(=O)Nc1nc2ccc(F)cc2s1)S(=O)(=O)c1ccc(Cl)cc1	i	-1%	2%	?	-58*
CCn1cc(CNCc2cn(C)nc2-c2ccc(C3CCCCC3)cc2)cn1	i	1%	-3%	-19%	-63*
OC[C@@H]1CN(Cc2ccc(F)cc2)C[C@H](n2cnc3c(N4CCCC4)ncnc32)O1	i	.	2%	.	-91*
Cc1cnc(-c2cc(N3CCN(C(=O)CCS(C)(=O)=O)CC3)ncc2Cl)c(C)c1	.	.	6%	.	.
Cc1cc(C)cc(S(=O)(=O)c2cnc3ccccc3n2)c1	i	-6%	-18%	-19%	-99*
CCCN(CCC)S(=O)(=O)c1ccc(N2CCCC2=O)c([N+](=O)[O-])c1	?	2%	5%	-20%	2
CCC(=O)Nc1ccc2ccccc2c1	i	3%	17%	-11%	-1
O=C(CN1CCN(S(=O)(=O)c2ccc(F)cc2)CC1)Nc1cccc(C(F)(F)F)c1	i	4%	-15%	-21%	-69*
N#CC(C#N)=C1C=CC=CN1/C(=C\c1ccco1)C(=O)c1ccc(Br)cc1	?	2%	18µM*	-23%	-106*
OC[C@@H](O)[C@H](O)[C@H](O)[C@@H](O)CO	i	.	13%	.	.
CCc1ccc2[nH]c(=O)c(CN(CCN(C)C)C(=S)NCc3ccco3)cc2c1	i	0%	-16%	-4%	-74*
CCN(CC)C(=O)CSc1ncnc2sccc12	i	4%	18%	-20%	14
CCN(CC)CCN(C(=O)c1ccc2c(c1)OCCO2)c1nc2cc(C)cc(C)c2s1	?	-1%	-21%	-18%	-57*
FC(F)(F)c1ccc(-c2cccc3c2C2CC3CCN2C(=S)NCCc2ccccc2)cc1 (stereo not drawn)	?	.	?	.	-8
NC(=O)NO	i	4%	7.7µM*!	-11%	19
CCC1(c2ccc(F)cc2)NC(=O)N(CC(=O)NC2CCCC(C)C2C)C1=O (stereo not drawn)	i	-2%	-9%	1%	-25
CN1CCCC(C)(C(=O)Nc2cccc(Oc3ccccc3)c2)C1 (stereo not drawn)	i	.	2%	.	-11
O=C(/C=C\NCC(=O)c1ccccc1)c1ccc2ccccc2c1	i	-1%	21%	-18%	-54*
Cc1cc([N+](=O)[O-])ccc1NCc1ccc2c(c1)OCCO2	?	0%	26%	-20%	-51*
CCCCn1cc(S(=O)(=O)c2ccc(F)cc2)c(=O)c2ccccc21	i	.	8%	-24%	.
